Screening results as filed in PubChem BioAssay.
KDM5B inhibitor = KDM5B demethylase inhibition; Q9UGL1; Potency, µM (highest dose often 57.7 µM), hits mostly inhibitors; KDM5B demethylase, FDH-coupled NADH fluorescence (FDH is formaldehyde dehydrogenase); hit rate 2.6% among 220,000; active = well fitted inhibition curve with a large enough effect; also: nearly all actives have a fitted effect of over 70% in size
Target sequence (Q9UGL1 whole entry, looked up): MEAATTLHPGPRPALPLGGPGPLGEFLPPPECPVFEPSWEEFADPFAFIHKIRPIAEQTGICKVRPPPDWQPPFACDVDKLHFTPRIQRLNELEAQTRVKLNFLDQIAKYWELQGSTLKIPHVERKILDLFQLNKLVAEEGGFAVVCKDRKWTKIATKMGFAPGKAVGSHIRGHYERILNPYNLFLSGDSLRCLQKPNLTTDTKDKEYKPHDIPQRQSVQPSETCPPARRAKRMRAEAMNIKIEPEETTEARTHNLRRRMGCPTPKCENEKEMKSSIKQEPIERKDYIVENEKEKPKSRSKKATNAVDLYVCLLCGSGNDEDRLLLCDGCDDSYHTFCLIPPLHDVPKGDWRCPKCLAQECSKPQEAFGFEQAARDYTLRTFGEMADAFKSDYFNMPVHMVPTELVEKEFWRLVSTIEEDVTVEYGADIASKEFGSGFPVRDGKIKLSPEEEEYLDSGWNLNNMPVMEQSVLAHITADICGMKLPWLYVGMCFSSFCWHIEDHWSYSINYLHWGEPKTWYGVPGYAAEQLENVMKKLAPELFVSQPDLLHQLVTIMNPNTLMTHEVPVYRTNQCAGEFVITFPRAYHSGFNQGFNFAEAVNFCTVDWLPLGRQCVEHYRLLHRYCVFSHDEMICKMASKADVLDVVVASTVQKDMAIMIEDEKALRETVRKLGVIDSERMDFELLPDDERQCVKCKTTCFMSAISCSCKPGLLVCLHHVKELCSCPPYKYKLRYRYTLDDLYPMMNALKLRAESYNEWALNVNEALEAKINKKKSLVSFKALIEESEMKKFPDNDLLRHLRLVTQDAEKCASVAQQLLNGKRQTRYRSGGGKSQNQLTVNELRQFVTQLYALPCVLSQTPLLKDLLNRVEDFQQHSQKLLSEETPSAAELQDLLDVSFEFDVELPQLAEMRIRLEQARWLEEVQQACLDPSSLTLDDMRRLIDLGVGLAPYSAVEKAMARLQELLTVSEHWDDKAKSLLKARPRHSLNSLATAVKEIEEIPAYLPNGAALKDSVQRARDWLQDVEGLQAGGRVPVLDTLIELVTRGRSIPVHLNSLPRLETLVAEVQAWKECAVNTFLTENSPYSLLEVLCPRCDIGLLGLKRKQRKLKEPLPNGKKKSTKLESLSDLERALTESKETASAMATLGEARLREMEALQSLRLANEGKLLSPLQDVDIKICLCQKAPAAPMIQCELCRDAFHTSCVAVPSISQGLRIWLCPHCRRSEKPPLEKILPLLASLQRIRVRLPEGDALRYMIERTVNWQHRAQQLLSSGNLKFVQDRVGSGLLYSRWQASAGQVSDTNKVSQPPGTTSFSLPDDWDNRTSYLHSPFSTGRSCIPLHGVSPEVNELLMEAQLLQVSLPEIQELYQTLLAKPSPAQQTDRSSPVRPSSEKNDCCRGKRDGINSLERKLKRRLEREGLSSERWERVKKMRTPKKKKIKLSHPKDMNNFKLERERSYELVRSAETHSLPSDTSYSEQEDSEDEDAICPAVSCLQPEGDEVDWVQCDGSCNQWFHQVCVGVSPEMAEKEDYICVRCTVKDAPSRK
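Coupled FDH/NAD⁺ fluorescence readout. KDM5BΔAP 200 nM final; compound titration, 10 min RT preincubation; substrate mix 12.5 µM H3K4me3, 25 µM 2-OG, 50 µM Fe(II), 100 µM ascorbate, 0.25 mM NAD⁺, 0.25 U/mL FDH; ΔRFU over 30 min.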
Of the large screens only hits and unclear results are named; the others gave an inactive call. Only a selection was taken, and hits are over-represented in it overall.

CN1CCc2c([nH]c3ccccc23)C12CCN(S(=O)(=O)c1cccnc1)CC2	none
CCc1ccc(CNC(=O)c2c(C)oc3nc(C)nc(N4CCCC4)c23)cc1	none
COCCNC(=O)c1cc(C2CC2)nc2c1c(C1CCNC1)nn2C (stereo not drawn)	KDM5B inhibitor 89.1µM
O=C1c2ccccc2CCC1C(Sc1ccccc1)c1ccc(Cl)cc1 (stereo not drawn)	none
COC1CCC(C(=O)N2CCCn3nc(C)c(-c4ccccc4Oc4ccccc4)c32)CC1 (stereo not drawn)	none
Cn1nc(C2CCNC2)c2c(C(=O)N3CCOCC3)cc(C3CC3)nc21 (stereo not drawn)	KDM5B inhibitor 89.1µM
O=C(c1cc(-c2ccccc2Cl)nc2ccccc12)N1CCOCC1	none
O=C(O)CCC(=O)N1CCN(C2CCNCC2)C(=O)C1	none
O=C(c1cccnc1)N1CCC(OC2CCN(c3ccccc3)CC2)CC1	none
Cc1nc(-n2nc(C)c(Cl)c2C)sc1C(=O)N1CCCC1	none
O=[N+]([O-])c1cc(N=Cc2cccnc2)cc2ccc3ccccc3c12	none
O=C(c1ccoc1)N1CCN(Cc2ccc(=O)n(CC3CC3)c2)CC1	none
COc1ccc(-c2onc(C)c2C(=O)N(C)Cc2cc(OC)c(OC)c(OC)c2)cc1	none
Cc1cc(CN2CCC3(CC2)CN(C2CCC2)CC3CO)n(C)n1 (stereo not drawn)	KDM5B inhibitor 17.8µM
COCC(=O)Nc1ccc2ncnc(N3CCCCC3)c2c1	none
COc1cccc(/C=N/NC(=O)c2cnccn2)c1OC	none
Cn1cnc2ccc(Nc3cccc(F)c3)nc2c1=O	none
Cc1ccc(CNC(=O)c2ccc3nccn3c2)o1	KDM5B inhibitor 28.2µM
COCCn1c(C)c(C)c(S(=O)(=O)c2ccccc2)c1NC(=O)c1ccc(OC)cc1	none
O=C(NCCc1ccc(Cl)cc1)c1cc(-c2cccc(C(F)(F)F)c2)c2nncn2n1	KDM5B inhibitor 79.4µM
O=C(Nc1cccc2ncccc12)C1CCCN(S(=O)(=O)c2ccccc2)C1 (stereo not drawn)	none
C/C(=N\O)C1CCCCCCCCCCC1	none
CCOc1ccc(CNCc2c(C(=O)O)c(C)n(Cc3ccccc3Cl)c2C)cc1	none
C/C(=N\Nc1ccc(Cl)cc1C)c1cc2ccccc2s1	none
COc1ccccc1NC(=O)C1=CCN(Cc2ccccc2F)CC1	none
Cc1cc2c(-c3cccnc3)nc(-c3c(C)noc3C)cc2[nH]1	KDM5B inhibitor 28.2µM
CC(Sc1nnc(C2CC2)n1Cc1ccco1)C(=O)Nc1ccnn1C(C)C (stereo not drawn)	none
COc1ccccc1OCC(=O)Nc1ccc2c(c1)OCCO2	none
COCCNC(=O)Cc1c[nH]c2ncc(-c3cccnc3)cc12	none
Cc1cc(C)cc(N(CC(=O)Nc2ccccc2C(=O)NCC2CCCO2)S(C)(=O)=O)c1 (stereo not drawn)	none
O=C(NCCCN1CCCC1)c1ccc(-c2ccc(N3CCCCC3)nc2)cc1	KDM5B inhibitor 22.4µM
Fc1ccc(CN2CCC3(CC(Cc4ccccc4)=NO3)C2)cc1 (stereo not drawn)	KDM5B inhibitor 32µM
O=C(c1ccc2c(c1)OCO2)N1CCn2c(nnc2-c2ccccc2)C1	none
Cc1nn2c(c1-c1ccccc1OCc1ccccc1)N(Cc1cccnc1)CCC2	none
O=C(c1cccc(F)c1)N1CCC2(CC1)N=C(c1ccccc1)NO2	none
O=c1cc(-c2ccncc2)oc2c(-c3cccc4[nH]ccc34)nccc12	none
CN(Cc1ccco1)C(=O)c1cccc(S(=O)(=O)N2CCCCC2)c1	none
CCCc1cc(=O)n2nc(N3CCC(C(=O)NCc4cccc(Br)c4)CC3)sc2n1	none
S=C(NCc1ccc(Cl)cc1)Nc1ccc(Nc2ccccc2)cc1	none
CC1CCC(NC(=O)CN2C(=O)C(C)(C)c3cc(S(=O)(=O)N4CCC(C)CC4)ccc32)CC1 (stereo not drawn)	none
CC[n+]1c(NCc2cc(Br)cc(Br)c2[O-])[nH]c2ccccc21	none
CN(C(=O)c1ccccc1)N(C)C(=O)c1ccccc1	none
Cc1cc(C(=O)NCc2ccc3c(c2)OCO3)c(C)o1	none
CC(C)CN(CC(=O)NC(C)(C#N)C1CC1)C1CC1 (stereo not drawn)	none
O=C(c1ccc2c(c1)OCO2)N1CCN(c2nnc3ccccn23)CC1	KDM5B inhibitor 25.1µM
CCOc1ccc(NC(=O)NC2CCN(c3nc4ccccc4s3)CC2)cc1	none
COc1ccc(COc2ccc(C#N)cc2)c(Br)c1OC	none
COc1ccc(C(C)=O)cc1Br	none
CC1(C)Cc2c(sc3c2c(=O)n(CCCO)c(=O)n3Cc2ccccc2)CO1	none
CCCn1nc(C(=O)OCC(=O)Nc2ccc(OCc3ccccc3)cc2)c2ccccc2c1=O	none
Cc1ccc(OCCC2CCN(C(=O)c3ccsc3)C2)cc1 (stereo not drawn)	none
O=C(NCCc1nc(-c2cccnc2)n[nH]1)C1NCCc2[nH]cnc21 (stereo not drawn)	KDM5B inhibitor 7.9µM
CN1CC2(CCN(C(=O)CCCc3ccccc3)CC2)CC1C(=O)N1CCOCC1 (stereo not drawn)	none
Cc1ccc(-c2ncc(C(=O)NCCN3CCN(C)CC3)c(-c3ccncc3)n2)cc1	none
O=C(NCc1ccco1)N1CCC(OC2CCN(Cc3ccccc3)CC2)CC1	none
O=C(c1ccc2c(c1)OCO2)N1CCC2(CC1)N=C(c1ccc(Cl)cc1)NO2	KDM5B inhibitor 32µM
O=C(CCNS(=O)(=O)c1ccccc1)N1CCCCCC1	none
CN(Cc1ccc(-c2ccccc2)cc1)Cc1ccsc1	none
CCOc1ccc(C(=O)N[C@H]2C[C@@H]3OCC[C@H]23)cc1OCC	none
Cc1ccnc(NC(=O)C2CC(=O)N(Cc3ccccc3)C2)c1 (stereo not drawn)	none
O=c1c2nc(Nc3cccnc3)ccc2ncn1-c1ccc(F)cc1F	none
COc1ccccc1-c1cc(C(=O)N2CCOCC2)nn2cccc12	none
COc1cc(OC)cc(-c2onc(C)c2C(=O)NCCCOC(C)C)c1	none
CS(=O)(=O)c1ccccc1NC(=O)COc1ccccc1C(N)=O	none
C[C@H](O)c1onc(-c2ccccc2)c1C(=O)N1CCOCC1	none
COc1ccc2[nH]c3c(c2c1)CCNC31CCN(C(=O)Cn2c(=O)oc3ccccc32)CC1	KDM5B inhibitor 20µM
COc1ccc(-c2cc(C(=O)NCc3c(C)cc(C)[nH]c3=O)c3c(c2)N(C(C)C)CCO3)cc1	KDM5B inhibitor 32µM
O=C(CSc1nc2c(c(=O)n1CCc1ccccc1)SCC2)Nc1ccc(C(F)(F)F)cc1	none
O=C(c1cccs1)N1CCCCCCC1	none
O=c1c2ccc(Cl)cc2ncn1Cc1ncc(-c2ccccc2)o1	none
c1ccc(CCc2nc3nccc(-c4ccco4)n3n2)cc1	KDM5B inhibitor 25µM
O=C(c1ccccn1)N1CCN(c2cc(-c3cccs3)[nH]n2)CC1	none
Cc1nn2c(c1-c1ccccc1OCc1ccccc1)N(Cc1nccn1C)CCC2	none
Cc1cn2nc(C(=O)N3CCC(C(=O)NC4CCCCCC4)CC3)cc2c(=O)[nH]1	none
COc1ccc(CCC(=O)N[C@@H]2CN(S(C)(=O)=O)C[C@H]2CN(C)C)cc1	none
O=C(Nc1cccc(C(F)(F)F)c1)c1cc(=O)c2ccccc2o1	none
NC(=O)c1cccc(CN2CCC3(Cc4ccccc4N(C(=O)c4ccc(Cl)cc4)C3)C2)c1 (stereo not drawn)	none
CCCn1nc(C(=O)N(CCOC)Cc2nc3ccccc3c(=O)[nH]2)c2ccccc2c1=O	none
COc1cccc(Oc2c(C)oc3cc(OCc4ccc(F)cc4)ccc3c2=O)c1	none
Cn1ncc2c(C(=O)NCC3CC3)cc(-c3cccnc3)nc21	KDM5B inhibitor 100µM
